# Assay outcomes: PubChem, several laboratories
# This is one part of a sample in which hits are shown more often than they occur.
# GIRK2 activator: Activates human GIRK2-containing potassium channels | P48051 | HEK293 GIRK2/NPY4 cells, thallium flux fluorescence | activation (% efficacy), % for hits at 37.5 µM | 34,000 tested, under 10 active;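 active = primary screen hit, no activity in plain HEK293 cells, and in GIRK2-only cells above 5% efficacy rising with concentration; inactive = the rest, including fluorescent compounds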;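 also: efficacy is normalized control-subtracted fluorescence 15 s after thallium addition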
# GluA2 TARP mod: modulators of AMPA receptor GluA2-stargazin complexes; 3.5% of 40,000 active; O88602+P19491; calls only at 30 µM; HEK293 GluA2+stargazin, membrane potential dye (FDSS), glutamate EC50; hits were called plate by plate, in both directions;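 active = any of four per-well response measures lying three or more SD from its plate-wide compound average, in either direction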
# Numbers without * were called inactive; i = inactive; · = no result given; + = active, no number; [ ] = remark or other dose.
SMILES,GIRK2 activator,GluA2 TARP mod
Cc1n[nH]c(C)c1S(=O)(=O)N1CCN(c2ccc(-c3ccccn3)nn2)CC1,i,+
O=S(=O)(NCC#CCN1CCc2ccccc2C1)c1ccc2ccccc2c1,i,i
O=C(CS(=O)(=O)c1ccc(Cl)s1)Nc1ccc(Oc2ccccc2)cc1,i,i
O=[N+]([O-])c1ccc(Nc2ccc(S(=O)(=O)Nc3nccs3)cc2)c([N+](=O)[O-])c1,14%*[18.8 µM],i
COc1ccccc1CNC(=O)C(=O)NCC1(c2cccs2)CCCC1,i,·
COc1ccc(-n2nnc(C(=O)OCc3cccc(OC)c3)c2C)cc1,·,i
CCOC(=O)c1ccc(NC(=O)Cc2cc(-c3ccc(Cl)cc3)on2)cc1,i,i
O=C(NCC(c1cccc2ccccc12)N1CCOCC1)c1ccc(Br)cc1 (stereo not drawn),i,+
COc1cccc(S(=O)(=O)NCc2ccc(C(=O)N3CCN(c4ccccc4F)CC3)cc2)c1,·,i
O=C(NCCc1ccccc1)N1CCC(c2nnc(C3CC3)o2)CC1,·,i
O=C(NCCC(O)c1ccco1)NC(c1ccccc1)c1ccccc1 (stereo not drawn),i,i
COc1ccc(-c2nnc3ccc(OCCNC(=O)C4CC4)nn23)cc1,i,+
O=C(NCCC1=CCCCC1)C1CN(C(=O)COc2ccccc2F)C1,i,i
COc1cccc2sc(NC(=O)Cc3ccc(SC)cc3)nc12,·,i
Cn1nc(-c2cccc(NC(=O)c3cccnc3)c2)ccc1=O,i,+
COc1ccc(CCS(=O)(=O)NCC2CCN(Cc3ccccc3)CC2)cc1,i,+
CCCCCCCCCn1c(N2CCNCC2)nc2c1c(=O)[nH]c(=O)n2C,9.0%*,+
C=CCNC(=O)CC1Nc2cc(C)c(C)cc2NC1=O (stereo not drawn),i,·
COC(=O)c1sccc1S(=O)(=O)N(CC(=O)Nc1ccc(OC)cc1)c1ccc(Cl)cc1,i,+
CC(C)(C)NC(=O)CSc1nnc(-c2ccncc2)o1,i,i
CCOc1cc(C(=O)NCc2ccsc2)cc(OCC)c1OCC,i,i
CCCn1c(=O)c2ccc(C(=O)NC3CCCCC3)cc2n2c(SCC#N)nnc12,i,i
COc1ccc(-c2noc(Cn3ccn4nc(-c5cccs5)cc4c3=O)n2)cc1,i,i
COc1ccc(S(=O)(=O)NCCOc2ccc(-c3ccc(C)cc3)nn2)cc1OC,i,i
CCN(Cc1ccccc1)C(=O)C(=O)c1c[nH]c2ccccc12,·,+
SMILES,GIRK2 activator,GluA2 TARP mod
O=C(Cn1cnc2ccccc21)Nc1nc2c(s1)C(=O)CCC2,i,i
COc1cccc(C(CNS(=O)(=O)c2ccc([N+](=O)[O-])cc2)N2CCOCC2)c1 (stereo not drawn),i,i
CSc1ccccc1C(=O)N1CCC(c2cccs2)CC1,i,+
CCC(C)(C(=O)NC1CCCC1)N(CC1CCCO1)C(=O)c1ccc(=O)[nH]c1 (stereo not drawn),i,i
COc1ccc(OC)c(-c2nnc(NC(=O)c3ccnn3C)o2)c1,i,·
Cn1c(=O)c2c(nc(N=Nc3c(O)[nH]c4ccccc34)n2CCc2ccccc2)n(C)c1=O,·,i
Cc1ccc(-c2ccc(=O)n(CCCC(=O)N3c4ccccc4CC3C)n2)cc1 (stereo not drawn),i,+
O=C(C1CCCN(c2ccc(-n3cccn3)nn2)C1)N1CCN(c2cccc(C(F)(F)F)c2)CC1 (stereo not drawn),i,i
O=C(NCC(c1ccsc1)N1CCCCCC1)c1c(F)cccc1Cl (stereo not drawn),i,+
O=C(Nc1ccc(Cl)cc1)c1ccc(=O)n(Cc2cccc(Cl)c2)c1,i,i
O=C(Nc1nc2ccc([N+](=O)[O-])cc2s1)c1ccc(=O)n(Cc2c(F)cccc2Cl)c1,i,+
COC(=O)c1ccc2c(=O)n(CCC(=O)NCCCN3CCOCC3)c(=S)[nH]c2c1,i,+
CCOc1ccc2ccccc2c1C(=O)NCC(O)Cc1ccccc1 (stereo not drawn),i,+
O=C(Nc1cccc(Cl)c1)Nc1cccc(-c2cnc3n2CCC3)c1,i,i
COc1cccc(CCNC(=O)CC2CCCCN2S(=O)(=O)c2ccccc2)c1 (stereo not drawn),·,i
O=C(CCCc1ccccc1)NCCNC(=O)c1ccc(NC(=O)C2CC2)cc1,i,i
COc1ccccc1CCNC(=O)c1csc(NS(=O)(=O)c2cccs2)n1,i,i
COc1ccc(-c2ccc(=O)n(CCNS(=O)(=O)c3ccc(Br)cc3)n2)cc1,·,i
CCOC(=O)CSc1nc2ccccc2c(=O)n1NC(=O)Cc1ccccc1,·,i
CCNC(=O)c1ccc(N(C)S(=O)(=O)c2ccc(C)cc2)cc1,·,i
COC(=O)c1ccc(C(=O)Nc2nnc(-c3cc(C)n(C)n3)o2)cc1,i,i
CCS(=O)(=O)c1ccc(C(=O)Nc2sc(C(=O)OC)c(C)c2C#N)cc1,i,+
O=C(Cc1csc(Nc2ccccc2)n1)NCCc1c[nH]c2ccccc12,i,+
COC(=O)c1ccc(CN2CC(c3nc(-c4cccc(C(F)(F)F)c4)no3)C2)o1,i,·
CCOC(=O)c1csc(NC(=O)c2ccc(=O)n(Cc3cccc(F)c3)n2)n1,i,+
SMILES,GIRK2 activator,GluA2 TARP mod
Cc1ccc(Cl)cc1N1CCN(C(=O)Cn2c(-c3cnccn3)nc3ccccc32)CC1,i,+
CCc1ccccc1NC(=O)Cn1nc(SC)c(S(=O)(=O)c2ccc(F)cc2)c1N,·,i
O=S(=O)(NC1(c2nc(-c3cccnc3)no2)CCCCC1)c1cccs1,i,i
N#C/C(=C\c1ccnc2ccccc12)c1nc(-c2ccc(F)cc2)cs1,i,i
Cc1ccccc1NC(=O)Cn1c(Cc2ccccc2)nc2ccccc21,i,+
O=C(CSc1nnc(-c2ccncc2)o1)NCc1ccccc1Cl,i,i
O=C(NC1CC(=O)N(c2ccccc2)C1)c1ccccc1C(F)(F)F (stereo not drawn),·,i
COc1ccc2nc(N(Cc3ccncc3)C(=O)/C=C/c3cccs3)sc2c1,i,i
CC(=O)Cn1c(=O)c2c(nc3n(-c4ccccc4F)c(-c4ccccc4)cn23)n(C)c1=O,·,i
O=S(=O)(N1CCOCC1)n1nnc2ccccc21,i,i
CC(C)CCNC(=O)CCc1csc(NC(=O)c2ccc[nH]c2=O)n1,·,i
c1coc(CNc2nc(N3CCCCC3)nc3ccccc23)c1,·,+
CCc1ccc(OCCOCC(O)CN2CCN(Cc3ccc4c(c3)OCO4)CC2)cc1 (stereo not drawn),·,+
O=C(C(=O)N1CCOCC1)c1cn(CC(=O)N2CCCC2)c2ccccc12,·,i
CNC(=O)Cc1csc(NC(=O)c2csc(Nc3ccccc3)n2)n1,i,·
CC(=O)Nc1cccc(NC(=O)c2cc3c(=O)n(C)c(=O)n(C)c3s2)c1,i,+
COC1CCN(S(=O)(=O)c2ccc(Cl)s2)CC1,i,i
COc1ccc(C)cc1NC(=O)CSc1nc(=O)n(CCO)c2c1CCC2,i,i
CC(C)N(C(=O)Cn1c(CN(C)C(=O)c2ccco2)nc2ccccc21)c1ccccc1,i,·
COc1ccccc1-n1c(C)cn2c3c(=O)n(Cc4cccc(C)c4)c(=O)n(C)c3nc12,·,i
O=C(CCS(=O)(=O)c1ccccc1)N1CCN(C(=O)c2cnn3ccccc23)CC1,i,i
